The list is not random: actives were taken first. Their share in the collection is about 2.4%.
D2 PAM-1: potentiates the human D2 dopamine receptor allosterically; P14416; DiscoveRx D2 beta-arrestin cells, luminescence, 90 min; 100% = 57 uM dopamine signal; potentiation, % (concentration not given with the values); 360,000 compounds, 0.23% hits; in the data active = potentiation above about 50%; inconclusive = mostly about 30% to 49%
Target sequence (P14416 whole entry, looked up): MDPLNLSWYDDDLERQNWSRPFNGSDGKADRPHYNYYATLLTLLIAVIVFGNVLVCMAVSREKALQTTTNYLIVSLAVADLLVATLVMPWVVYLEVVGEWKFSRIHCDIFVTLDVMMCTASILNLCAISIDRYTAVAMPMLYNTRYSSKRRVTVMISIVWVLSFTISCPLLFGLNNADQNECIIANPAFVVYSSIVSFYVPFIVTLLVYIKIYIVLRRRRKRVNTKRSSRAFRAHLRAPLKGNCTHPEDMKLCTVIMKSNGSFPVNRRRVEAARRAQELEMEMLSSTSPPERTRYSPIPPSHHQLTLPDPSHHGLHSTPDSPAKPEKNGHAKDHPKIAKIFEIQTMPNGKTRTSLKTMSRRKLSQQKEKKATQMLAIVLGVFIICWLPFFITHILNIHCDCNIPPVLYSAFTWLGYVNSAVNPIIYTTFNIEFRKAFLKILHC
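PathHunter D2 cells, attached overnight at 37 deg C, received compound in DMSO plus dopamine at EC20 (50 nM final) for 90 min at 37 deg C. Beta-arrestin recruitment was read as luminescence after 1 h with detection reagent at ambient temperature.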
D2 antag: antagonists of human D2 dopamine receptor. HEK293 TREx D2 cells, calcium flux, dopamine EC80. inhibition, % at 10 µM. 340,000 compounds, 2% hits. AID 485344; in the data active = inhibition above about 30%; inactive = below that, where a call was filed
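Dopamine at EC80 is the agonist stimulus; test compounds precede it by 180 s. Calcium flux read kinetically in a force-coupled, inducible HEK293 T-REx D2 cell line.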
D2 PAM-2: positively modulates the human D2 dopamine receptor allosterically. HEK293 T-REx D2, calcium flux, EC20 dopamine potentiation. P14416. potentiation, % at 10 µM. 340,000 compounds, 0.34% hits;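 active = potentiation over 3 SD above the plate norm, cut at about 30% in these data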
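Tetracycline-induced HEK293 T-REx cells force-coupled to calcium signalling expressed D2; compounds were pin-added after a 10 s baseline, read kinetically 180 s, then an EC20 dopamine challenge followed with a further 180 s calcium read.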
D2 ag-1: activates the human D2 dopamine receptor. P14416. HEK293 T-REx D2 cells, calcium flux agonist mode. activation, % at 2 µM. 340,000 compounds, 0.53% hits. AID 485358;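 active = activation over 3 SD above normal in the single-dose calcium agonist read, cut at about 30% in these data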
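HEK293 Trex D2 cells, tetracycline-induced, o/n 30 C 5% CO2; no-wash Ca dye, RT 30–90 min; 10-cycle baseline, 23 nl cpd added, kinetic Ca read 180 s; agonist hits = positive Ca response.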
D2 ag-2: agonists of human D2 dopamine receptor (beta-arrestin); 360,000 compounds, 0.084% hits; DiscoveRx PathHunter D2 beta-arrestin, luminescence, 90 min; 100% = 57 uM dopamine signal; P14416; activation, % (test concentration not listed); in the data active = activation above about 40%; inconclusive = between about 15% and that limit
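Agonist mode: compounds alone added to overnight-plated D2 PathHunter cells for 90 min at 37 C, with 57 uM final dopamine (EC100) defining full response. Beta-arrestin recruitment detected by chemiluminescent reagent, read after 1 h at ambient temperature.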
D3 arrestin ag: activates human D3 dopamine receptor beta-arrestin recruitment; Potency, µM (highest dose often 76.9 µM), usual class: activators; DiscoveRx D3 beta-arrestin cells, luminescence, 90 min; shares compounds with D2 ag-1; 2,300 compounds, 4% hits; note: nearly all actives have a fitted effect of over 70% in size
D2 ag-3: counter-screen for D3 agonists: human D2 dopamine receptor agonism. shares compounds with D2 ag-1. DiscoveRx PathHunter D2 beta-arrestin, luminescence, 90 min; response scale: percent relative to full dopamine signal. Potency, µM (highest dose often 76.9 µM), most hits filed as activators. 2,300 compounds, 5.9% hits; note: nearly all actives have a fitted effect of over 70% in size
Each line names hits and unclear results; the compound was inactive in the other large screens (follow-up assays come after a bar, where shown). Unless noted, calls come from the whole dose curve; as a rule, active = well fitted activation curve with a large enough effect; inconclusive = small, poorly fitted or top-dose-only effect; inactive = flat fitted curve, though single readings scatter.

COc1cc(OC)cc(C(=O)N2CCN(C3CCCCC3)CC2)c1	none
CCC1=C(OC(=O)N(CC)CC)N2C(=O)OC(=NCC(=O)OC)[C@]2(Cc2ccccc2)[C@H]2C1=CC[C@H]1C(=O)N(C)C(=O)[C@H]12	none
O=C(c1ccco1)N1CCN(Cc2ccccc2Br)CC1	D2 PAM-1 inconclusive, D2 antag 78, D2 ag-1 76, D2 ag-2 inconclusive | D3 arrestin ag inconclusive | D2 ag-3 50µM
OC(COc1ccc(CNCc2cccnc2)cc1)CN1CCc2ccccc2C1 (configuration not stated)	D2 antag 48.8, D2 ag-1 54.3 | D3 arrestin ag inactive | D2 ag-3 inactive
COc1ccc(Nc2cc(C)c3cc(NC(=O)c4cc(OC)cc(OC)c4)ccc3n2)cc1	none (no result: D2 PAM-1, D2 antag, D2 ag-2)
CCCSCCCNC(=O)c1ccccc1NC(=O)C1=CSCCO1	none | D3 arrestin ag inactive | D2 ag-3 inactive
c1ccc(OCCN2CCN(Cc3nc(-c4ccc5c(c4)OCO5)no3)CC2)cc1	D2 antag 68.7, D2 ag-1 64.1 | D3 arrestin ag inconclusive | D2 ag-3 inconclusive
CC1=C(C(=O)OCC2CCCO2)C(c2coc3ccc(Cl)cc3c2=O)C2=C(CCCC2=O)N1 (configuration not stated)	none
CCOC(=O)[C@H]1[C@H]2COc3ccc(Cl)cc3[C@@H]2N2C(=O)CN(C)C(=O)[C@@]12C	none | D3 arrestin ag inactive | D2 ag-3 inactive
O=c1[nH]cnc2sc3c(c12)CN(Cc1ccccc1)CC3	D2 antag 73.8, D2 ag-1 77.9, D2 ag-2 inconclusive | D3 arrestin ag inactive | D2 ag-3 inactive
Cc1cc(C)nc(NS(=O)(=O)c2ccc(NC(=O)COc3ccc(C(C)(C)C)cc3)cc2)n1	none (no result: D2 PAM-1, D2 antag, D2 ag-2)
COc1cccc(C(=O)N2CCc3cc(OC)c(OC)cc3C2COc2ccc3c(C)cc(=O)oc3c2)c1 (configuration not stated)	none (no result: D2 PAM-1, D2 antag, D2 ag-2)
Cc1ccc(CN(C(=O)COc2cccc(Cl)c2)c2ccccn2)o1	none (no result: D2 PAM-1, D2 antag, D2 ag-2)
Nc1nc(C(=O)N2CCOCC2)nn1C(=O)c1ccc(Cl)cc1	none | D3 arrestin ag inactive | D2 ag-3 inactive
O=C(CN1CCN(CCC(=O)Nc2ccccc2F)CC1)Nc1ccc(F)cc1	none
O=C(O)CCc1ccc(-c2cccs2)n1CCc1ccccc1	none (no result: D2 antag, D2 ag-1) | D3 arrestin ag inactive | D2 ag-3 inactive
Cn1cccc([N+](=O)[O-])c1=O	none (no result: D2 antag, D2 PAM-2, D2 ag-1)
CCOC(=O)Cn1c(=O)n(CC2CCCO2)c2nc(-c3ccc(CC)cc3)nc(C(N)=O)c21 (configuration not stated)	none (no result: D2 PAM-1, D2 antag, D2 ag-2)
O=C(C[n+]1ccccc1)N/N=C/c1cc(Br)ccc1F	none
Cc1ccc(C)c(N/C(N)=N/c2nc(C)cc(C)n2)c1	D2 ag-1 55.9 | D3 arrestin ag inactive | D2 ag-3 inactive
CC1CCC(N2CC(=O)N(C3CCCC3)C(c3ccc(Cl)cc3)C2=O)CC1 (configuration not stated)	none (no result: D2 PAM-1, D2 antag, D2 ag-1, D2 ag-2)
O=C(O)c1ccccc1SC1CC(=O)N(c2cccc3ccccc23)C1=O (configuration not stated)	D2 ag-1 41 | D3 arrestin ag inactive | D2 ag-3 inactive
COc1cc(/C=N/N(CCO)C2=NS(=O)(=O)c3ccccc32)cc(OC)c1OC	none
COc1ccc(CCC(=O)Nc2ccc(C)c(S(=O)(=O)N(C)C)c2)cc1OC	none
Cc1cccc(NC(=O)COc2coc(CN3CCN(c4ccccc4)CC3)cc2=O)c1C	D2 ag-1 43.4, D2 ag-2 inconclusive | D3 arrestin ag inactive | D2 ag-3 inactive
CC(C)c1ccc(Nc2ncnc3c2nc2n3CCCC2)cc1	none (no result: D2 PAM-1, D2 antag, D2 ag-2)
Cc1ccc(-n2c(N)cc(=O)nc2SCC(=O)N2CCN(c3ccccc3)CC2)cc1	D2 antag 64, D2 ag-1 66 | D3 arrestin ag inactive | D2 ag-3 inactive
COc1cc(/C=C(/C#N)c2nc(-c3cc4ccccc4oc3=O)cs2)ccc1O	none (no result: D2 PAM-1, D2 antag, D2 ag-2)
Cc1c(Cl)cccc1NC(=O)CCN1CCCCCC1	none
CC(=O)N1CCc2[nH]c3ccccc3c2C1	none
O=C(O)C(Cc1ccccc1)N1C(=O)c2ccccc2C1=O (configuration not stated)	none
Cn1c(CC(=O)NNC(=O)c2ccccc2[N+](=O)[O-])nc2ccccc21	none | D3 arrestin ag inactive | D2 ag-3 inactive
CC(C)(C)c1ccc(C(=O)N2CCC(c3nc4ccccc4o3)CC2)cc1	none (no result: D2 PAM-1, D2 antag, D2 ag-2)
Cc1cc(C)nc(/N=C(\N)Nc2cccc(OCc3ccccc3)c2)n1	D2 antag 63, D2 ag-1 77 | D3 arrestin ag inactive | D2 ag-3 inactive
COc1ccc(NC(=O)c2ccc(S(=O)(=O)N3CCCCCC3)cc2)c(OC)c1	none
Cc1cccc(C)c1Nc1nnc(SCC(=O)NC2CCS(=O)(=O)C2)s1 (configuration not stated)	none
CCCCN(CC)CCCNC(=S)Nc1ccc2nc(N3CCN(CC)CC3)cc(C)c2c1	D2 antag 41, D2 ag-1 60 | D3 arrestin ag inconclusive | D2 ag-3 inactive
Cc1cc(C(=O)NNc2ccc(F)cc2F)no1	D2 ag-1 49 | D3 arrestin ag inactive | D2 ag-3 inactive
COc1ccccc1N1CCN(Cc2cccs2)CC1	D2 antag 83 | D3 arrestin ag inactive | D2 ag-3 inactive
COc1cccc(CN(C)C(=O)c2cccc(S(=O)(=O)N3CCN(Cc4ccccc4)CC3)c2)c1OC	none | D3 arrestin ag inactive | D2 ag-3 inactive
Cc1ccccc1OCCN1C(=O)C(=O)c2cccc(C)c21	none
Cc1cc(NC(=O)c2ccccc2F)on1	D2 ag-1 67.8 | D3 arrestin ag inactive | D2 ag-3 inactive
CCN(Cc1ccncc1)C(=O)c1ccccc1NS(=O)(=O)c1ccc(Br)cc1	none (no result: D2 antag, D2 ag-1) | D3 arrestin ag inactive | D2 ag-3 inactive
CCOc1ccc(NCc2cc3c(C(C)(C)C)nn(-c4ccccc4)c3[nH]c2=O)cc1	none
CC(Nc1c[nH]c(=O)[nH]c1=O)c1ccccc1 (configuration not stated)	D2 antag 69.1 | D3 arrestin ag inactive | D2 ag-3 inactive
